We go through 14 molecules from PubChem BioAssay.

Test [1] can be described thus: inhibitors of TNFa-induced NFkB p65 translocation, primary screen, imaging, HUVEC, MLSMR starter and 10KST1 sets (AID 438;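 active means inhibition above 20% together with a positive visual image hit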;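 further: compound added about 3h40 before a 20 min TNFalpha stimulation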;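 on inhibition: signal is the nuclear over cytoplasmic p65 intensity ratio per well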). The note with it: HUVEC TNFa-induced p65 nuclear translocation; cell count: measured here: nuclei count (cytotoxicity indicator), at 2.08 µM; inhibition: at 2 µM, stronger effect = higher value, 0% TNFa-plus-vehicle, 100% no-TNFa wells.
Test [2] can be described thus: inhibitors of mutant huntingtin aggregation, primary screen, imaging, exon1htt(103Q)mCFP cells, high-content imaging (AID 483).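 Further: compound exposure lasted 3 days before fixation.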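 On nuclei count: percent of the per-plate median nuclei count of sample wells.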 The note with it: exon1htt(103Q)mCFP cell line, aggregate imaging, at 2 µM; inhibition of aggregation: stronger effect = higher value; nuclei count: measured here: cell count, toxicity.
A short description of test [3]: inhibitors of E-selectin induction by TNFa, primary screen, imaging, HUVEC, immunofluorescence, MLSMR starter and 10KST1 sets (AID 487;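 active means visually confirmed hit in the image check and inhibition above 20%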;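 on inhibition: signal is fraction of cell area covered by stained E-selectin grains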;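 on nuclei count: 100% = median nuclei count of all wells on the same plate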). The settings on record: HUVEC TNFalpha-induced E-selectin immunofluorescence imaging, at 2 µM; inhibition: stronger effect = higher value; nuclei count: measured here: cell number, toxicity.
Test [4] concerns the target Voltage-gated potassium channel subunit beta-2 (Rattus norvegicus) (UniProt P62483). As to the kind of experiment: KvBeta enzyme negative modulators, primary screen, biochemical, NADPH fluorescence (AID 622;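 active means fluorescence slope higher than the sample average by over 3 SD, cut at about -0.22 in these data, passing the limit was not always enough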;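 further: slope of raw intensity against log time taken from 70 to 1610 s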). The note with it: recombinant KvBeta, 4-cyanobenzaldehyde reduction, at 10 µM, stronger effect = higher value.
Test [5] shares this target. Nature of the test: KvBeta positive modulators, primary screen, biochemical, NADPH fluorescence (AID 623;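 active means NADPH fluorescence slope more negative than the mean of all samples by about 3 SD, 99.7% confidence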;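 further: fluorescence intensity change per second fitted from 20 to 320 s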). The settings on record: Recombinant KvBeta, NADPH fluorescence decrease slope, 10 min; at 10 µM; stronger effect = lower value.
The target of test [6] is Alpha-2C adrenergic receptor (Homo sapiens) (UniProt P18825). As to the kind of experiment: modulators of alpha2C/GIRK thallium flux, primary screen, cell-based, HEK293 alpha2C/GIRK1/2 (AID 624;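 active means fluorescence slope after compound addition differing from the mean of all screened samples at 99.7% confidence, in either direction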;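 further: slope of fluorescence ratio to pre-addition baseline per second over 15 to 24 s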). The note with it: thallium flux BTC fluorescence, at 10 µM, actives lie on both sides.
Chain of Alpha-2C adrenergic receptor (Homo sapiens) (P18825 whole entry, looked up): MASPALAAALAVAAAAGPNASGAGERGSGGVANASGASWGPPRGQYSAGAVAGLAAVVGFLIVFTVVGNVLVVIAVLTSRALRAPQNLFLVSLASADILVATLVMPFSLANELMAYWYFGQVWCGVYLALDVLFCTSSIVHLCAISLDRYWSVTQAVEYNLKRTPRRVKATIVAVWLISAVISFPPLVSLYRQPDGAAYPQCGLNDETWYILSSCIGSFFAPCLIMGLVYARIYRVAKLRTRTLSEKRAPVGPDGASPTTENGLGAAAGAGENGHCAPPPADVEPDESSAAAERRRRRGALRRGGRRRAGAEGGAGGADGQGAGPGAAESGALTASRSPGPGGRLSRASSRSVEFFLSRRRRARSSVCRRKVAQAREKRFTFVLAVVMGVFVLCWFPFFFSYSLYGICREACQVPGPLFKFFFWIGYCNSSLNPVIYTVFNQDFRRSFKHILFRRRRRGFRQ
Test [7] in a line: inhibitors of Sendai virus-induced IRF3 signaling, primary screen, TLR/RLR signaling modifier project, cell-based, Sendai virus stimulus, luciferase, 10K MLSCN set (AID 602276;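 active means inhibition at or above 50% at 10 µM; inactive means inhibition below 50%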;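 further: firefly luciferase from ISG56 promoter only with Renilla not read in this screen; 0% = Sendai virus plus DMSO and 100% = medium plus DMSO without virus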). The settings on record: HEK293 RL24 IRF3 luciferase reporter, at 10 µM, stronger effect = higher value. Background: Reporter assays use an easily measured gene product as a stand-in for the process of interest.
Test [8] is described as follows: inhibitors of poly I:C-induced TLR3 signaling, primary screen, cell-based, poly I:C stimulus, luciferase, 10K MLSCN set (AID 602277;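 active means inhibition of the reporter signal at or above 50%; inactive means inhibition below 50%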). The settings on record: HEK293-TLR3 RL24 IRF3 luciferase reporter, at 10 µM, stronger effect = higher value.

Calls of active or inactive are those of the source.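 How the source made its calls, unless noted: active means visual image review flags a hit and inhibition of aggregation exceeds 20%; inconclusive means visual hit but inhibition at or below 20%; inactive means no hit on visual image review.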

Chain of Voltage-gated potassium channel subunit beta-2 (Rattus norvegicus) (P62483 whole entry, looked up): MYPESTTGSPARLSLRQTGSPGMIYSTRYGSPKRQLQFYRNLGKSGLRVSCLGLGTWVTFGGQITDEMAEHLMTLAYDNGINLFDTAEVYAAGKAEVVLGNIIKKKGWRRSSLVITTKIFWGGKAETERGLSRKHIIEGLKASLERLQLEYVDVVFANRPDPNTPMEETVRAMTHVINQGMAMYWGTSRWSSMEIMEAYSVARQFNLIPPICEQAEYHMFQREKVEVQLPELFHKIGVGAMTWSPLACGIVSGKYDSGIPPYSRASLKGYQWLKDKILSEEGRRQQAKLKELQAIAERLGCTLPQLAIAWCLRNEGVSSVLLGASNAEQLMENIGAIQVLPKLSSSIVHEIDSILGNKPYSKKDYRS

Take `Cc1[nH]c(C(=O)N2CCCCC2)c(C)c1C(=O)NC1CCCCC1`: the cell count in test [1] turned out to be 425. The inhibition (in general, the drop in the measured response relative to a control, in per cent) in test [1] is 0.5% (inactive); in test [3], -49.8% (inactive); in test [7] it was 5.02% (inactive); in test [8], 4.54% (inactive). Moreover, the inhibition of aggregation in test [2] is 6.3% (inactive). The nuclei count was determined as 97.4% in test [2] and 123% in test [3]. Also, the fluorescence slope in test [4] was -0.528 (inactive). The NADPH fluorescence slope in test [5] is 2.6e-05 (inactive). In addition, in test [6], the slope was 0.00631 (inactive).
Take `COC(=O)CN1C(=O)C(O)(CC(=O)c2ccc(Cl)cc2)c2ccccc21` (centres undefined): in test [1], the cell count came to 605. Moreover, the inhibition in test [1] is -0.8% (inactive); in test [3], -40.7% (inactive); in test [7], 17.2% (inactive); in test [8] it was 36% (inactive). For the same molecule, the inhibition of aggregation in test [2] is -5.5% (inactive). The nuclei count came out at 110% in test [2] and 102% in test [3]. For the same molecule, in test [4], the fluorescence slope was -0.372 (inactive). In test [5], the NADPH fluorescence slope is 2.5e-05 (inactive). Moreover, the slope in test [6] was 0.00594 (inactive).
Consider `CC(C)CC(=O)Nc1ccccc1-c1nnn(CC(=O)N2CCOCC2)n1`, for which the cell count in test [1] is 739. For the same molecule, the inhibition was -6.7% (inactive) in test [1], 25.9% (inactive) in test [3], 7.19% (inactive) in test [7] and 13.9% (inactive) in test [8]. Further, in test [2], the inhibition of aggregation is 1.9% (inactive). For the same molecule, the nuclei count was 112% in test [2] and 106% in test [3]. Also, in test [4], the fluorescence slope was -0.497 (inactive). Further, the NADPH fluorescence slope in test [5] was -6.6e-05 (inactive). Further, the slope in test [6] is 0.00487 (inactive).
In the case of `CS(=O)(=O)N1CCCC(C(=O)N2CCOCC2)C1` (centres undefined), in test [1], the cell count amounted to 683. For the same molecule, the inhibition is 1.2% (inactive) in test [1], -142% (inactive) in test [3], 11.5% (inactive) in test [7] and 3.97% (inactive) in test [8]. Moreover, in test [2], the inhibition of aggregation was 9.8% (inactive). Also, the figures for the nuclei count in test [2] and in test [3] were 92% and 116%, respectively. Further, the fluorescence slope in test [4] is -0.566 (inactive). Besides, in test [5], the NADPH fluorescence slope was 6.2e-06 (inactive). In test [6], the slope was 0.00664 (inactive).
`CC(=O)NCc1nc2ccccc2n1C(C)C`: the cell count in test [1] turned out to be 518. Also, the inhibition is 13% (inactive) in test [1], 6.4% (inactive) in test [3], 7.73% (inactive) in test [7] and 21.5% (inactive) in test [8]. Further, the inhibition of aggregation in test [2] was 15.8% (inactive). Also, the nuclei count came out at 110% in test [2] and 119% in test [3]. In addition, the fluorescence slope in test [4] was -0.575 (inactive). Also, in test [5], the NADPH fluorescence slope is -3.7e-05 (inactive). The slope in test [6] is 0.00817 (inactive).
Turning to `O=C(O)C1C2CCC(O2)C1C(=O)NCCC1=CCCCC1` (centres undefined), the cell count in test [1] was 465. For the same molecule, the inhibition is 10.4% (inactive) in test [1], -112% (inactive) in test [3], 1.86% (inactive) in test [7] and 13.6% (inactive) in test [8]. Moreover, in test [2], the inhibition of aggregation is -18.3% (inactive). Besides, the nuclei count in test [2] was determined as 105%; in test [3] it was 117%. Moreover, in test [4], the fluorescence slope was -0.331 (inactive). Moreover, the NADPH fluorescence slope in test [5] is -5.8e-05 (inactive). Moreover, the slope in test [6] was 0.0055 (inactive).
For the molecule `COC(=O)c1ccccc1NC(=O)c1ccc(-c2ccccc2F)o1`, the cell count in test [1] was 516. Besides, the inhibition was -5.3% (inactive) in test [1], -37.1% (inactive) in test [3], 19.2% (inactive) in test [7] and -29.6% (inactive) in test [8]. In test [2], the inhibition of aggregation was -24.1% (inactive). Moreover, the nuclei count came to 111% in test [2] and 103% in test [3]. Also, in test [4], the fluorescence slope is -0.469 (inactive). Moreover, the NADPH fluorescence slope in test [5] is -1.5e-06 (inactive). Moreover, the slope in test [6] is 0.00728 (inactive).
For `CCOc1ccccc1NC(=O)CSc1nnc2c(CC)c(C)nc(N)n12`, in test [1], the cell count came out at 340. The inhibition was -6.8% (inactive) in test [1], 9.7% (inactive) in test [3], -6.38% (inactive) in test [7] and 98.4% (active) in test [8]. Also, the inhibition of aggregation in test [2] was 1.5% (inactive). Also, the nuclei count in test [2] is 99.1%; in test [3], 92.7%. For the same molecule, the fluorescence slope in test [4] is -0.305 (inactive). The NADPH fluorescence slope in test [5] is -4e-05 (inactive). Besides, in test [6], the slope was 0.00576 (inactive).
On to `O=C1C2ON(c3ccc(Cl)cc3)C(c3ccco3)C2C(=O)N1c1ccccc1` (centres undefined), for which the cell count in test [1] worked out at 510. The inhibition in test [1] was -2% (inactive); in test [3], -106% (inactive); in test [7], -6.65% (inactive); in test [8], -3.63% (inactive). The inhibition of aggregation in test [2] was 15.7% (inactive). The nuclei count in test [2] came out at 97%; in test [3], 107%. Also, in test [4], the fluorescence slope is -0.511 (inactive). In addition, the NADPH fluorescence slope in test [5] was -2.4e-05 (inactive). Also, in test [6], the slope was 0.00581 (inactive).
`Cn1c(SCC(=O)Nc2ccc3c(c2)oc2ccccc23)nnc1-c1ccccc1`: the cell count in test [1] is 403. Also, the inhibition is -1.1% (inactive) in test [1], -52.8% (inactive) in test [3], -1.19% (inactive) in test [7] and -25.5% (inactive) in test [8]. The inhibition of aggregation in test [2] was 4.5% (inactive). Further, the nuclei count in test [2] is 96.1%; in test [3] it was 109%. In test [4], the fluorescence slope is -0.515 (inactive). Also, the NADPH fluorescence slope in test [5] is -0.000134 (active). Further, the slope in test [6] was 0.0032 (inactive).
Turning to `COc1cc(C(c2sc3nc(C)nn3c2O)N2CC(C)CC(C)C2)cc(OC)c1OC` (centres undefined), in test [1], the cell count came out at 468. In addition, the inhibition was -3.4% (inactive) in test [1], -18.2% (inactive) in test [3], 9.58% (inactive) in test [7] and 18.7% (inactive) in test [8]. The inhibition of aggregation in test [2] is -10.7% (inactive). The nuclei count amounted to 114% in test [2] and 109% in test [3]. Further, in test [4], the fluorescence slope is -0.505 (inactive). The NADPH fluorescence slope in test [5] was -0.00015 (inactive). For the same molecule, the slope in test [6] was 0.00579 (inactive).
Consider `CC1=C(C(=O)Nc2cccnc2)C(c2ccc(C(C)C)cc2)n2ncnc2N1` (centres undefined), for which the cell count in test [1] turned out to be 712. In addition, the inhibition is -12.8% (inactive) in test [1], -56% (inactive) in test [3], 1.35% (inactive) in test [7] and 20% (inactive) in test [8]. Besides, the inhibition of aggregation in test [2] was -16.2% (inactive). The figures for the nuclei count in test [2] and in test [3] were 118% and 120%, respectively. Further, the fluorescence slope in test [4] is -0.4 (inactive). Moreover, the NADPH fluorescence slope in test [5] is 5.8e-05 (inactive). For the same molecule, the slope in test [6] is 0.00428 (inactive).
As for `COc1cc(OC)cc(OCC(O)Cn2cnc(-c3ccccc3)c2)c1` (centres undefined), the cell count in test [1] was determined as 586. Besides, the inhibition was 6% (inactive) in test [1], 11.1% (inactive) in test [3], 17.6% (inactive) in test [7] and 31.3% (inactive) in test [8]. The inhibition of aggregation in test [2] is -5.4% (inactive). Moreover, the values for the nuclei count in test [2] and in test [3] were 92.1% and 94.7%, respectively. Besides, the fluorescence slope in test [4] was -0.469 (inactive). For the same molecule, the NADPH fluorescence slope in test [5] was -4e-05 (inactive). For the same molecule, in test [6], the slope is 0.00517 (inactive).
With `COc1ccc(C(=O)c2ccccc2)c(O)c1`, the cell count in test [1] turned out to be 585. Besides, the inhibition was -2.6% (inactive) in test [1], 1.3% (inactive) in test [3], -1.71% (inactive) in test [7] and -8.45% (inactive) in test [8]. The inhibition of aggregation in test [2] is 6.6% (inactive). Moreover, the nuclei count was 94.1% in test [2] and 97.5% in test [3]. Moreover, the fluorescence slope in test [4] was -0.443 (inactive). In test [5], the NADPH fluorescence slope is 2.6e-05 (inactive). The slope in test [6] was 0.00543 (inactive).
